Among the data in PubChem BioAssay (NCATS) are outcome, Potency and activity, negative = inhibition values, retold here.

The target of assay [1] is Calcium and integrin-binding protein 1 (Homo sapiens) (UniProt Q99828). Briefly: Confirmatory qHTS for Identification of Calcium Integrin Binding Protein 1 (CIB1) Competitor (AID 1508617). Note: % is set by controls: 0 for no effect and ±100 for the full control effect; nearly all actives have a fitted effect of over 65% in size. In a few lines:
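FP competition: CIB1-GST (1 uM final) in 5 mM HEPES pH 7.4, 125 mM NaCl, 5 mM CaCl2, 0.01% Tween20 preincubated 15 min RT with compounds (up to 114 uM), then FITC-alphaIIb peptide (100 nM), 15 min RT; Ex 480/Em 540.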
In general terms: In qHTS, concentration-response curves come from the screen itself.

A short description of assay [2]: qHTS of pediatric cancer cell lines to identify multiple opportunities for drug repurposing: Primary screen for SK-N-SH cells (AID 1347098). Note: potency is the fitted concentration of half-maximal effect; nearly all actives have a fitted effect of over 65% in size. Conditions: SK-N-SH viability, CellTiter-Glo luminescence, 48 h. In a few lines:
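Cells (500-1,000/well) rested 5 h, then received compounds for 48 h; metabolically active cells were measured by CellTiter-Glo luminescence. Final concentrations spanned up to 46 µM (MIPE, 11-point) or 0.59 nM-46 µM (NPC, 8-point) in primary screens, 11-point in follow-ups.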

Assay [3] in a line: qHTS of pediatric cancer cell lines to identify multiple opportunities for drug repurposing: Primary screen for Rh18 cells (AID 1347102). Note: potency is the fitted concentration of half-maximal effect; nearly all actives have a fitted effect of over 65% in size. Conditions: Rh18 rhabdomyosarcoma viability, CellTiter-Glo luminescence, 48 h. In a few lines:
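Viability after 48 h compound treatment at 37C, 500-1,000 cells/well, read as ATP luminescence with CellTiter-Glo. Primary screens used 11-point (MIPE, 0.78 nM-46 µM) or 8-point (NPC, 0.59 nM-46 µM) final concentrations; follow-up screens used 11-point dilutions.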

Assay [4] can be described thus: qHTS of pediatric cancer cell lines to identify multiple opportunities for drug repurposing: Primary screen for MG 63 (6-TG R) cells (AID 1347105). Note: potency is the fitted concentration of half-maximal effect; nearly all actives have a fitted effect of over 50% in size. To be noted: MG 63 (6-TG R) viability, CellTiter-Glo, 48 h. The procedure, abridged:
(§1)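 Following a 5-hour attachment period, cells at 500-1,000/well received compounds and were cultured for 48 hours. CellTiter-Glo was added and luminescence read to estimate viable, metabolically active cells.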

Assay [5] deals with Protein phosphatase 1D (Homo sapiens) (UniProt O15297). As to the kind of experiment: Rhodamine-PBP qHTS Assay for Modulators of WT P53-Induced Phosphatase 1 (WIP1) (AID 1347425). Note: % of control where 0% means no effect. In a few lines:
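WIP1 (5 nM final) was preincubated with compound for 1 hour at room temperature. It then dephosphorylated 10 uM VEPPL-pS-QETFS peptide in Tris-HCl pH 7.5 with 30 mM MgCl2. Released Pi was detected by 10 uM Rh-PBP fluorescence (ex 525/em 598 nm) read at 1-min intervals for 11 min, as delta f1 - f0.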

The nature of assay [6]: A High-Content qHTS Against Drug Library for the Identification of Small Molecules that Inhibit DYT1 Early Onset Primary Dystonia-Associated Cell Pathology (AID 1645839; calls by dose curve). The procedure, abridged:
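Flp-In T-REx 293 cells with tetracycline-inducible EGFP-delE hTOR1A (WT EGFP-hTOR1A as reference), 800 cells/well; compound added with tetracycline, 48 h at 37 C. Fixed, permeabilized cells imaged; %pathology (punctate TorsinA) primary, cell count counterscreen.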

Assay [7] deals with Cytochrome P450 3A4 (Homo sapiens) (UniProt P08684). As to the kind of experiment: Cytochrome P450 family 3 subfamily A member 4 (CYP3A4) small molecule antagonists: luciferase qHTS assay (AID 1645841; active = well fitted curve in the direction sought with a large enough effect in the repeat runs; an effect the other way counts as inactive or inconclusive; note: nearly all actives have a fitted effect of over 45% in size). In a few lines:
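P450-Glo CYP3A4 enzyme with proluciferin substrate preincubated 10 min with compound at room temperature, then NADPH regeneration 1 h. Luciferin detection reagent added for 20 min; luminescence recorded. Ketoconazole positive control.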

Assay [8] in a line: ZIKV-mCherry secondary qHTS for Zika virus inhibitors (AID 1347158). Note: potency is the fitted concentration of half-maximal effect. The procedure, abridged: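 Vero cells, 5,000/well, plated overnight at 37 °C, then compound added and infected with recombinant ZIKV-mCherry at MOI 1 for 48-72 h. PFA-fixed, Hoechst nuclear stain, high-content imaging; cells with mCherry intensity above 450 RFU scored infected, reported as percent infection.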

The nature of assay [9]: qHTS of pediatric cancer cell lines to identify multiple opportunities for drug repurposing: Primary screen for TC32 cells (AID 1347089). Note: % is set by controls: 0 for no effect and ±100 for the full control effect; nearly all actives have a fitted effect of over 60% in size. The procedure, abridged: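 A viability screen of TC32 cells was run over 48 h, with primary MIPE doses spanning 0.78 nM–46 µM and NPC doses 0.59 nM–46 µM. ATP luminescence (CellTiter-Glo) served as the read-out.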
Assay [10] in a line: qHTS of pediatric cancer cell lines to identify multiple opportunities for drug repurposing: Primary screen for RD cells (AID 1347104). Note: potency is the fitted concentration of half-maximal effect; nearly all actives have a fitted effect of over 55% in size. To be noted: RD rhabdomyosarcoma viability, CellTiter-Glo luminescence, 48 h. The procedure, abridged:
as §1

The subject of the next assay is MCC-13. Briefly: qHTS assay to identify novel small-molecules to repurpose for Merkel cell carcinoma treatment (AID 1296009). Note: % is set by controls: 0 for no effect and ±100 for the full control effect; nearly all actives have a fitted effect of over 60% in size. To be noted: MCC and control cell lines, CellTiter-Glo viability, 72 h; series mostly up to 46 µM. The procedure, abridged:
(§2)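 Cells were incubated with compound for 72 hr at 37 degree celsius before CellTiter-Glo addition. Luminescence was normalized with no-cell wells as full cytotoxicity and DMSO as baseline.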

Another assay has as its system MCC-26. The description is as above. To be noted: MCC and control cell lines, CellTiter-Glo viability, 72 h; series mostly up to 46 µM. In a few lines: as §2
In general terms: In ATP-based viability assays light output follows the ATP content of the culture.

Assay [11] has as its target Cytochrome P450 3A4 (Homo sapiens) (UniProt P08684). Briefly: qHTS Assay for Activators of Cytochrome P450 3A4 (AID 885). Note: nearly all actives have a fitted effect of over 65% in size. The procedure, abridged:
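Human CYP3A4 (20 nM) with Luciferin-PPXE at 25 uM (its KM) in 200 mM KPO4; 10 min compound preincubation, then NADPH regeneration and 60 min reaction at RT. Luciferin read by luminescence; normalized to 57 uM ketoconazole full inhibition.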

Assay [12] in a line: Counterscreen qHTS for small molecule stabilizers of the endoplasmic reticulum resident proteome: GLuc-NoTag assay (AID 1508627).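 Note: SH-SY5Y cells given compound then 100 nM thapsigargin to empty ER calcium; 0% = thapsigargin alone and -100% = DMSO vehicle control.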 In a few lines: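 SH-SY5Y cells stably expressing constitutively secreted GLuc without SERCaMP tag, exposed to compound for 19 hr, then to 100 nM thapsigargin for 4 hr at 37C. Medium luciferase was read by coelenterazine luminescence without lysis.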

Assay [13] is described as follows: NCATS anti-infectives library activity on the primary C. elegans qHTS viability assay (AID 1745855; calls by dose curve). In a few lines:
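Viability is taken from GFP fluorescence of PE254-GFP-FLuc C. elegans imaged by laser cytometry over 7 days. Ten L1 worms per well grow at 21 °C on TOP10 E. coli capsules with titrated compound; levamisole marks toxicity.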

Assay [14] can be described thus: Cell Viability - BJ (AID 421; calls by dose curve;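 note: potency is the fitted concentration of half-maximal effect; cells exposed to compound for 40 hours at 37 °C before readout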). To be noted: BJ fibroblast viability, qHTS. In a few lines:
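Normal human BJ foreskin fibroblasts, 1500/well in complete medium, treated 40 hr at 37 °C. Cellular ATP by CellTiter-Glo luminescence; normalized to DMSO and 100 uM tamoxifen, AC50 from Hill fit.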

A short description of assay [15]: Cell Viability - Jurkat (AID 426;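 active = dose-dependent loss of cell ATP signal giving a full or clear fitted curve, ranked by lower potency value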; note: potency is the fitted concentration of half-maximal effect). To be noted: qHTS. In a few lines:
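Jurkat (clone E6-1, human T-cell leukemia) cells, 5000/well in complete medium, were exposed to compound for 40 hr at 37 °C. Viability was read as intracellular ATP by CellTiter-Glo luminescence; AC50 came from Hill fits of concentration-response data.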

Assay [16] is described as follows: Cell Viability - Hek293 (AID 427;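 active = compounds whose dose-response curve shows a full or clear partial loss of cell viability, called from curve shape rather than a numeric limit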;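 note: potency is the fitted concentration of half-maximal effect; cells exposed to compound for 40 hours at 37 °C before reading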). To be noted: qHTS. In a few lines: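 HEK293 cells in complete medium were exposed to compound for 40 hr at 37 °C, then cellular ATP was read by CellTiter-Glo luminescence. Data were normalized to DMSO (basal) and 100 uM tamoxifen (100% inhibition), and AC50 came from Hill fits.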
Assay [17] can be described thus: Cell Viability - HepG2 (AID 433; calls by dose curve;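 note: potency is the fitted concentration of half-maximal effect; potency for ATP loss meaning cytotoxicity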). To be noted: qHTS. The procedure, abridged: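 In this qHTS format, a 40 h, 37 °C compound incubation of HepG2 cells in complete medium precedes a 20 min CellTiter-Glo step at room temperature. Tamoxifen and doxorubicin serve as positive controls; Hill-equation fits yield AC50.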
Assay [18] can be described thus: qHTS profiling for inhibitors of Plasmodium falciparum proliferation (AID 504749).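 Note: 0% = DMSO vehicle and full inhibition = artemisinin control; nearly all actives have a fitted effect of over 60% in size.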 Conditions: P. falciparum in erythrocytes, SYBR Green DNA, 72 h, at 28.7 µM (top of the series). The procedure, abridged:
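Readout was DNA-dye fluorescence from lysed cultures, ex 485/em 535 nm. Parasitized red cells had grown 72 h with compound; data scaled between 0.29 uM artemisinin and DMSO wells and corrected using vehicle-only plates.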

Unmarked numbers belong to inactive results. Inconclusive results are not listed. Active and inactive are the calls of the source. Unless noted, calls come from the whole dose curve; as a rule, active = well fitted curve in the direction sought with a large enough effect; inconclusive = small, poorly fitted or top-dose-only effect, or another doubt; inactive = no such curve, though single readings can be large; an effect the other way counts as inactive or inconclusive. Bounds are passed on as bounds.

Chain of Protein phosphatase 1D (Homo sapiens) (O15297 whole entry, looked up): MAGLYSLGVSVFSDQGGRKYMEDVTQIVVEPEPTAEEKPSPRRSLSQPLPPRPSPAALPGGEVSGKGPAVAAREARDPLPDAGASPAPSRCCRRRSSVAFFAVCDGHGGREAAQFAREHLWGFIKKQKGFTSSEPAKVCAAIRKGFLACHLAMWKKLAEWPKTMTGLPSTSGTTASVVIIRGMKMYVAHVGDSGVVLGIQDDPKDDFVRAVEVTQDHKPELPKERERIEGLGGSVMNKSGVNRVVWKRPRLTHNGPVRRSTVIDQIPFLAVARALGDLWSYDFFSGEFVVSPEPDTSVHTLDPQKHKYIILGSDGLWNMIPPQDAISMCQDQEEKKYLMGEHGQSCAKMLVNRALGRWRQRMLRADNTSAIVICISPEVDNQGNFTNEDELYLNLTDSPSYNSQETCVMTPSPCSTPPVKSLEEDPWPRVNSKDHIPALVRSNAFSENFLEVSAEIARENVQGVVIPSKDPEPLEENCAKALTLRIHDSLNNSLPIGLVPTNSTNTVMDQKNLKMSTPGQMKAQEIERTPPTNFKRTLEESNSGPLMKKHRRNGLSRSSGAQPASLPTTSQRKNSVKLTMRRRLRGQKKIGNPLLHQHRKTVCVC
Chain of Cytochrome P450 3A4 (Homo sapiens) (P08684 whole entry, looked up): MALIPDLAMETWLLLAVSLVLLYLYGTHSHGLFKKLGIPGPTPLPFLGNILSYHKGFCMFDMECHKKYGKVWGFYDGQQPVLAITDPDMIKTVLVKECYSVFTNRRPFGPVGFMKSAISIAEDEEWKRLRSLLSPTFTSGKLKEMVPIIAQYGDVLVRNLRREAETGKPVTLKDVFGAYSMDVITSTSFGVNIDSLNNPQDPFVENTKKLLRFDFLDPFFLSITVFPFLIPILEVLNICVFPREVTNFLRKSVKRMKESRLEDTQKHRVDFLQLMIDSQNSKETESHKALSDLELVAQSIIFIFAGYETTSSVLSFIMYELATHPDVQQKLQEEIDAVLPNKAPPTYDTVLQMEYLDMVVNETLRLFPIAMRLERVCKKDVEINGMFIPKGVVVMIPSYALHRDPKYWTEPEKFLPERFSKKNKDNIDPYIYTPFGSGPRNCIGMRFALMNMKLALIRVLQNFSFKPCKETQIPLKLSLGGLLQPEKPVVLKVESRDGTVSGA
Chain of Calcium and integrin-binding protein 1 (Homo sapiens) (Q99828 whole entry, looked up): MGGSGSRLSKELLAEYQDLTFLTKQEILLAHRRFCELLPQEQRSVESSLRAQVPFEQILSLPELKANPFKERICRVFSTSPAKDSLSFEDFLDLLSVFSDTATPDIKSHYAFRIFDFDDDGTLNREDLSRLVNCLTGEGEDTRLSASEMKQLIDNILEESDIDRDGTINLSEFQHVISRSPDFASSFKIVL

Consider `Cn1cnc(-c2nccc3c(=O)[nH]c(OCCCC(F)(F)F)nc23)c1`, for which, in [1], the result was inactive.
Turning to `CCN(CC)c1ccc(C(=C2C=CC(=[N+](CC)CC)C=C2)c2cc(S(=O)(=O)O)ccc2S(=O)(=O)[O-])cc1`, the Potency in assay [2] was 3.86 µM (active); in assay [3] it was 11.9 µM (active); in [4], 16.8 µM (active). Also, the call in [5] and in assay [6] was inactive.
Turning to `Cc1ccc(C(=O)N2CCN(c3ccc([N+](=O)[O-])cc3)CC2)cc1Cl`, the compound was classed as inactive in [7].
On to `O=C(NCc1ccc(Oc2ccccc2)cc1)c1nc(-c2cc(Br)c(O)c(Br)c2)no1`, for which the Potency in assay [8] is 7.08 µM (active).
For the compound `CS(=O)(=O)c1ccc(-c2cn3ccccc3n2)cc1`, the call (in assay [9]; in [5]; in assay [6]; with MCC-13; in the assay with MCC-26) was inactive. The Potency in assay [10] was 23.7 µM (active).
For the compound `Oc1ccc(Nc2nc(-c3ccc(Cl)cc3)cs2)cc1`, the Potency entry in assay [11] and in assay [12] was “inactive” each time.
`N#C[C@@H]1C[C@@H]2C[C@@H]2N1C(=O)[C@@H](N)C12CC3CC(CC(O)(C3)C1)C2`: in assay [13], the Potency result is “inactive”.
For `Nc1ccc(N)c([N+](=O)[O-])c1`, the Potency in [14], in assay [15], in assay [16] and in assay [17] was above 92 µM each time.
As for `CCCCC(=O)N(Cc1ccc(-c2ccccc2-c2nn[nH]n2)cc1)C(C(=O)O)C(C)C` (stereo not drawn), the activity, negative = inhibition in [18] (parasite line A) is 9.14%; in [18] (parasite line B) it was 6.89%.
